Compound activity deposited in PubChem BioAssay by several laboratories.
Phagocyt inh: macrophage phagocytosis inhibition; J774A.1 macrophage IgG-bead phagocytosis, imaging; inhibition, % at 5 µM; hit rate 0.07% among 110,000;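 active = inhibition above the mean of the plate negative controls plus 5 SD, cut at about 13% in these data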;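 note: phagocytic index as fraction of beads internalized from green versus red external bead signal; plate controls were DMSO negative control for no effect and cytochalasin-D positive control for full effect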
Measles CPE: protection of cells from measles virus; Measles virus-infected cells, CPE protection, absorbance; protection (pct of control), % at 4 µM; hit rate 1.5% among 140,000; AID 841; in the data active = protection mostly above about 24%, no sharp cut-off; inactive = mostly below about 26%
sdo1 growth: compounds rescuing growth of sdo1-depleted yeast, bone marrow failure model | S. cerevisiae sdo1-depleted JHY4D growth rescue, OD600 30 h; stronger effect = higher value; pdr5 snq2 efflux-pump mutant strain | z-score at 10 µM | hit rate 0.21% among 140,000 | AID 817;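 active = z-score above 3 at both the 24 hr and the 30 hr optical density reads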;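 note: z-score against mean and SD of all compound wells on the same plate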
* hit, by the source's call; / = no result shown. A selection: hits, their analogues and other compounds. The true share with any hit is near 1.8%.

SMILES	Phagocyt inh	Measles CPE	sdo1 growth
Cc1ccc2c(CC(=O)O)coc2c1	1.4	7.1	-0.07
N#Cc1ccc(NC(=O)COC(=O)CNC(=O)C2CCCCC2)cc1	0.6	5.1	0.26
COc1ccc(C(=O)N2CCN(c3c(C)cccc3C)CC2)cc1OC	1.0	16.5	0.36
Cc1noc(C)c1C(=O)NCCCc1ccccc1	-3.1	38.1*	0.22
COc1cccc(N2C(=O)C(Cc3c[nH]c4ccccc34)NC2=S)c1 (configuration not stated)	7.5	24.8	-0.17
O=C(CN1CCOCC1)Nc1ncc(Cc2cccc(Cl)c2)s1	-3.8	8.9	2.33
Cc1ccc2nc(SCC(=O)Nc3cc([N+](=O)[O-])ccc3F)[nH]c2c1	-8.8	2.8	-2.01
Cc1ccc2c(c1)nnn2C1CCN(CC(=O)Nc2ccccc2N2CCOCC2)CC1	1.1	7.4	-1.19
COc1ccc(-c2noc(CN3CCN(c4ccccc4)CC3)n2)cc1	-0.5	9.5	0.18
CCOc1ccc(-c2nc(-c3cccnc3)no2)cc1	/	34.4*	-0.47
COC(=O)C1NN=C(C(=O)c2ccc(Cl)cc2)C1c1ccc(OC)cc1 (configuration not stated)	-4.0	4.9	-0.5
Cc1cc(N2CCN(C/C=C/c3ccccc3)CC2)n2ncnc2n1	0.4	32.0*	0.17
COCCCNC(=O)c1ccc2c(c1)OCO2	-1.1	22.7	0.94
Nc1ccc(C(=O)OCC(=O)N2c3ccccc3Sc3ccccc32)cc1[N+](=O)[O-]	1.6	33.2*	-1.21
CCOC(=O)Cn1c(=N)n(Cc2ccccc2F)c2ccccc21	-0.8	2.0	-0.27
Cc1ccc(NC2=Nc3ccccc3CC2)cc1	/	3.4	0.35
Cc1ccc(-c2cccc(NC(=O)C3C4C=CC(C4)C3C(=O)O)c2)o1 (configuration not stated)	/	20.5	-0.64
O=C(Nc1nccs1)c1cc(-c2ccco2)nc2ccccc12	-3.0	3.1	-1.08
CCn1c(SCC(=O)Nc2nc3ccc(OC)cc3s2)nc2c1c(=O)n(C)c(=O)n2C	0.9	27.5*	-1.44
Oc1ccc(NCc2ccccc2OCc2ccccc2)cc1	-1.9	40.8*	-1.31
CC1(C)CC2(C)Nc3ccccc3N2C(=S)N1 (configuration not stated)	-2.0	3.7	-0.16
Cn1c(=O)oc2cc(S(=O)(=O)N3CCCC3)ccc21	0.2	9.3	0.3
Cc1c(N=C2SCC(=O)N2/N=C/c2ccccc2)c(=O)n(-c2ccccc2)n1C	-5.4	7.2	0.18
Clc1ccc(Oc2nc(N3CCOCC3)nc(N3CCOCC3)n2)cc1	0.3	33.7*	-0.96
CS(=O)(=O)N1CCN(C(=O)c2csc3ccccc23)CC1	-0.3	61.3*	0.33
SMILES	Phagocyt inh	Measles CPE	sdo1 growth
CCCCCn1c(SCC2CCCO2)nc2cc(C(=O)N3CCC(C(N)=O)CC3)ccc2c1=O (configuration not stated)	/	55.2*	1.32
CCOC(=O)/C=C1\SCC(=O)N1CC(=O)NC(C)C	-1.0	11.1	1.02
COc1ccc(/C=N/OCC(=O)N2CC3(C)CC2CC(C)(C)C3)cc1OC (configuration not stated)	-0.4	43.5*	-0.7
Cc1cc(C)cc(NC(=O)Cn2c(-c3ccccc3Cl)nc3ccccc32)c1	-7.6	35.0*	-1.31
COc1cc(NC(=O)Cc2ccccc2)ccc1NC(=O)c1ccco1	1.1	64.2*	0.92
O=C(O)c1ccnc(Cl)c1	-5.6	25.0*	1.01
O=Cc1cccn1Cc1ccccc1[N+](=O)[O-]	-1.9	11.8	1.16
O=C(CCC(=O)OCC(=O)c1ccc([N+](=O)[O-])cc1)NC1CCCCC1	7.5	2.4	1.1
CN1C(=O)/C(=C/c2ccccc2OCc2cccc(F)c2)NC1=S	-0.5	8.1	-0.63
CCCn1nnnc1-c1ccc(Cl)cc1	-1.5	11.7	0.79
CC(NC(=O)Cn1nc(C(=O)O)c2ccccc2c1=O)c1ccccc1 (configuration not stated)	/	8.6	0.01
CCOC(=O)C1=C(C)NC(=S)NC1/C=C/c1ccccc1 (configuration not stated)	4.1	25.0	-0.2
CC(C)NC(=O)C1CCCN(c2nnc(-n3cccc3)s2)C1 (configuration not stated)	-0.5	2.8	1.31
Cc1nc(S(=O)(=O)NC2CCCCC2)c(C#N)c(C)c1Cl	/	2.6	0.4
CCCNC(=O)N1CCC(C(=O)c2cccc(F)c2)CC1	11.1	7.7	0.31
